What all share (test): NCI-60 one-dose screen, 48 h (100 = growth as untreated, 0 = no growth, -100 = all killed)
The test system of test [1] is DU-145 prostate. The following applies: 10 µM unless noted.
Test [2] has as its system MALME-3M melanoma. To be noted: 10 µM unless noted.
Test [3] relates to MDA-MB-231 breast. To be noted: 10 µM unless noted.
Test [4] deals with RXF 393 renal. The following applies: 10 µM unless noted.
The subject of test [5] is SF-268 CNS. The following applies: 10 µM unless noted.
For test [6], the system named is SF-295 CNS. The following applies: 10 µM unless noted.
Test [7] has as its system SF-539 CNS. To be noted: 10 µM unless noted.
For test [8], the system named is UACC-257 melanoma. The following applies: 10 µM unless noted.
Test [9] concerns M14 melanoma. The following applies: 10 µM unless noted.
For test [10], the system named is HCT-15 colon. To be noted: 10 µM unless noted.
For test [11], the system named is HT29 colon. The following applies: 10 µM unless noted.
Test [12] relates to SNB-75 CNS. The following applies: 10 µM unless noted.
In test [13] the test system is SNB-19 CNS. The following applies: 10 µM unless noted.
Test [14] has as its system U251 CNS. To be noted: 10 µM unless noted.
In test [15] the test system is PC-3 prostate. The following applies: 10 µM unless noted.
In test [16] the test system is UACC-62 melanoma. The following applies: 10 µM unless noted.
The subject of test [17] is LOX IMVI melanoma. To be noted: 10 µM.
The test system of test [18] is SK-MEL-28 melanoma. To be noted: 10 µM unless noted.
Test [19] relates to K-562 leukemia. To be noted: 10 µM unless noted.
For test [20], the system named is SK-MEL-5 melanoma. To be noted: 10 µM unless noted.

Compounds without any hit were thinned out: in the full panel of roughly 83,000, 20% have a hit.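 The endpoint reported here, percent growth, reads 100 for growth as untreated, 0 for no net growth and -100 for all cells dead.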 Values without a mark were called inactive. The source made the active and inactive calls. The calls were made as follows: active = growth percent below 10; inactive = the rest.

On to `COc1ccc(C2=NN(c3ccccc3)C(c3ccc(OCc4ccccc4)c(OC)c3)C2)cc1OC` (stereo unspecified), for which the growth is 113% in test [1]; 99.1% in test [2]; 101% in [3]; 86.2% in test [4]; 90% in [5]; 91.3% in test [6]. Further, the growth in test [7] is 98.7%; in test [8], 90.9%; in test [9], 91.2%; in [10], 93.8%; in test [11] it was 86.6%; in [12], 97.3%. Moreover, the growth in [13] was 98.9%; in [14], 108%; in test [15], 92.7%; in test [16] it was 85.1%; in test [17], 105%; in test [18] it was 104%.
Consider `CC(=O)Nc1cccc(Nc2nccc(N[C@@H](C)c3ccccc3)n2)c1`, for which the growth in test [1] is 24.8%; in test [19] it was 7.64% (active); in [2] it was 28.7%; in [4] it was 21.2%; in test [5], 27.6%; in test [6] it was -8.12% (active). Besides, the growth is 9.09% (active) in test [7]; 40.5% in [8]; 22.6% in [9]; 7.75% (active) in test [10]; 2.53% (active) in test [11]; 7.86% (active) in [12]. The growth in [14] was 24.4%; in test [15], 30.5%; in test [20] it was -31% (active); in test [16], 20.6%; in test [18], 49.4%.
In the case of `C=C1CC[C@@H]2[C@]3(C)COC(c4cn[nH]c4-c4ccc(OC)cc4)O[C@@H]3CC[C@@]2(C)[C@@H]1C/C=C1/C(=O)OCC1O` (stereo partly specified), the growth in [1] was -27.2% (active); in [19] it was -31.2% (active); in test [2], -62.1% (active); in test [4] it was -58.5% (active); in [5], 3.8% (active); in test [6] it was -41.9% (active). For the same compound, the growth in test [7] is -87.2% (active); in [8] it was -24.6% (active); in test [9], -50.9% (active); in test [10] it was -35.3% (active); in test [12], -16.5% (active); in test [13] it was 18.5%. For the same compound, the growth in [14] is -76% (active); in [15], 39.3%; in test [20], -94.3% (active); in test [16] it was -75.2% (active); in [18], -52.2% (active).
For the compound `O=C(N/N=C/c1ccc(-c2ccc(O)cc2)s1)c1[nH]c2ccc(Br)cc2c1-c1ccccc1`, the growth was 30.1% in [1]; 2.31% (active) in test [19]; -2.08% (active) in test [2]; -29.5% (active) in test [4]; 28.9% in test [5]; 0.137% (active) in test [6]. The growth in test [7] is -57.2% (active); in [8] it was 53.9%; in test [9] it was 9.8% (active); in test [10] it was 6.81% (active); in [11], -71.4% (active); in test [12] it was -12.7% (active). Also, the growth in test [14] is 25.7%; in test [15], 7.47% (active); in test [20], 5.31% (active); in test [16], -13.1% (active); in test [18], 1.23% (active).
As for `O=C(O)c1cccc(-c2ccc(/C=N/NC(=O)c3[nH]c4ccc(Br)cc4c3-c3ccccc3)s2)c1`, the growth in test [1] is 55.6%; in test [19], 19.8%; in test [2], 57.9%; in [4], -2.3% (active); in [5], 39%; in test [6], 15.6%. Further, the growth in [7] was 16.1%; in [8], 85.5%; in test [10], 17.4%; in [11], 69%; in test [12], 29.6%; in test [13], 26.2%. Moreover, the growth in test [14] is 27%; in [15], 56.9%; in test [20], 30.1%; in test [16], 19.5%; in test [18] it was 44.2%.
`O=C(NNc1nc2cc(F)ccc2n2c(CN3CCCCC3)ccc12)c1cnccn1`: the growth in test [1] was -43.7% (active); in test [2] it was 22.6%; in test [3], -31.1% (active); in test [4], -83.3% (active); in [5], -20.9% (active); in test [6], -92% (active). The growth in test [7] was -66% (active); in [8], -81.1% (active); in test [9], -86.5% (active); in test [10], -52.4% (active); in test [11], 8.19% (active); in [12] it was -9.76% (active). Moreover, the growth is -8.81% (active) in [13]; -84.8% (active) in [14]; -18.3% (active) in test [15]; -35.2% (active) in test [16]; -69.7% (active) in [17]; -57.4% (active) in test [18].
On to `CC(C)c1ccc2c(N)c(C(=O)Nc3ccc(C(F)(F)F)cn3)sc2n1`, for which the growth was 63.8% in test [1]; 33.1% in [19]; 63% in test [2]; 74.5% in test [4]; 91.8% in test [5]; 34.3% in test [6]. Also, the growth in test [7] was 88%; in test [8] it was 60%; in test [10] it was 58.7%; in [11], 69.5%; in [12], 78.6%; in test [13], 71.5%. Also, the growth in test [14] is 62.9%; in [15], 44.7%; in test [20], 5.02% (active); in test [16] it was 69.7%; in [18], 77.3%.
On to `O=c1[nH]n(C(=S)N/N=C/c2ccccc2Cl)c(=O)c2ccccc12`, for which the growth is 15.1% in [1]; 4.54% (active) in test [19]; 28.3% in test [2]; -57.7% (active) in [4]; 28.5% in test [5]; 15.9% in [6]. Besides, the growth in test [7] was -20.2% (active); in test [8], 37.2%; in test [10] it was -41.3% (active); in test [11] it was 0.552% (active); in test [12], 52.1%; in test [13], 8.55% (active). The growth is -46.5% (active) in test [14]; 22.6% in [15]; 5.82% (active) in test [20]; -65.4% (active) in test [16]; -26.3% (active) in test [18].
On to `COc1ccc(C(=O)/C=C/c2cccc(Br)c2)cc1S(N)(=O)=O`, for which the growth is -37% (active) in test [1]; -33.5% (active) in [2]; -65.5% (active) in test [3]; -80.3% (active) in test [4]; -39.4% (active) in [5]; -81.2% (active) in test [6]. In addition, the growth was -95.7% (active) in [7]; -80% (active) in [8]; -93% (active) in test [9]; -69.7% (active) in test [10]; -56.4% (active) in [11]; -17% (active) in test [12]. In addition, the growth was -42.8% (active) in test [13]; -98.4% (active) in test [14]; -34.6% (active) in test [15]; -55.8% (active) in [16]; -91.7% (active) in test [17]; -55.6% (active) in test [18].
